Test results reported in PubChem BioAssay (NCI).
The panel holds about 83,000 compounds, 20% with a hit somewhere; the sample as a whole holds those more often.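 Results are percent growth after 48 hours of single-concentration exposure. 100 means growth as in untreated cells, lower positive values show inhibition; negative values down to -100 show cell death.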 Unmarked numbers belong to inactive results. Calls of active or inactive are those of the source. Rule for the calls: active = growth percent below 10; inactive = the rest.

Columns and labels:
Experiment in all cases: NCI-60 one-dose screen, 48 h (100 = growth as untreated, 0 = no growth, -100 = all killed)
Settings in all cases: 10 µM unless noted
NCI-H23 lung = test system: NCI-H23 lung
NCI-H226 lung = test system: NCI-H226 lung
HOP-62 NSCLC = test system: HOP-62 NSCLC
NCI-H460 lung = test system: NCI-H460 lung
HOP-92 NSCLC = test system: HOP-92 NSCLC
NCI-H522 lung = test system: NCI-H522 lung
A549/ATCC NSCLC = test system: A549/ATCC NSCLC
786-0 renal = test system: 786-0 renal
COLO 205 colon = test system: COLO 205 colon
NCI-H322M lung = test system: NCI-H322M lung

Row | Compound | growth (NCI-H23 lung) | growth (NCI-H226 lung) | growth (HOP-62 NSCLC) | growth (NCI-H460 lung) | growth (HOP-92 NSCLC) | growth (NCI-H522 lung) | growth (A549/ATCC NSCLC) | growth (786-0 renal) | growth (COLO 205 colon) | growth (NCI-H322M lung)
1 | Oc1ccccc1-c1nnc(SCc2ccc(O)c3ncccc23)o1 | 23.5% | 67.5% | 31.1% | 5.53% (active) | -8.17% (active) | 20.7% | 27.5% | 32.2% | 113% | 
2 | O=C(CCCCCCN1CC(=O)N2[C@@H](c3ccc(Cl)c(F)c3)c3[nH]c4ccccc4c3C[C@H]2C1=O)NO | 95.3% | 101% | 78.8% | 79.5% | 92.2% | 71.7% | 104% | 93.9% | 97.4% | 
3 | NS(=O)(=O)c1ccc(Nc2nc(N/N=C/c3ccc(F)cc3)nc(Nc3ccccc3)n2)cc1 | 54.2% | 50.8% | 17.9% | 65.1% | 63.5% | 15.5% | 7.78% (active) | 58.8% |  | 
4 | CN(c1ccc(Cl)cc1)S(=O)(=O)c1ccc(-c2cnc(C3CC3)o2)cc1 | 23.8% | 14.5% | 45.6% | 8.85% (active) | 63.9% | 30.8% | 24.3% | 31.9% | -7.11% (active) | 
5 | COc1cc(CNC(=O)Cc2ccccc2[N+](=O)[O-])ccc1OCC(=O)NO | 102% | 100% | 102% | 114% | 101% | 102% | 106% | 106% | 104% | 
6 | C#CCOc1ccccc1C(Nc1ccccc1)c1nnnn1C1CCCCC1 (stereo not given) | 103% | 107% | 103% | 103% | 103% |  | 96% | 88.3% | 112% | 
7 | Brc1cccc(/C=N/Nc2nc(N/N=C/c3cccc(Br)c3)nc(N3CCOCC3)n2)c1 | 43.1% | 43.3% | 52.3% | 41.2% | 63.8% |  | 42.6% | 24.5% | 23.8% | 
8 | CCN(CC)CCN1C(=O)c2c(c3c4cccnc4[nH]c3c3ccc4ccccc4c23)C1=O | 60.3% | 79.4% | 38.4% | 13.8% | 91.9% | 65.4% | 60% | 60.9% | 72.1% | 
9 | CC1(C)CC[C@]2(C(=O)N3CCCN(CC#N)CC3)CC[C@]3(C)C(=CC[C@@H]4[C@@]5(C)CC[C@H](O)C(C)(C)[C@@H]5CC[C@]43C)[C@H]2C1 | 55.6% | 71.1% | 70.8% | 16.8% | 19.3% | 67.5% | 39.1% | 68.6% | -15.5% (active) | 
10 | C#C[C@]1(O)CC[C@H]2[C@@H]3CC=C4c5sc(Nc6cccc(Cl)n6)nc5CC[C@]4(C)[C@H]3CC[C@@]21C | 16.1% | 19.8% | -8.39% (active) | -2.3% (active) | -5.56% (active) | -17.7% (active) | 18.5% | -54.8% (active) | 34.5% | 
11 | CN1CCN(c2ccc3c(C(N)=O)c(NC(=O)c4ccc(C(C)(C)C)cc4)sc3c2)CC1 | 79.7% | 104% |  | 53.8% | 79% | 103% | 76.2% | 71.2% | 70.1% | 
12 | Cc1ccc(S(=O)(=O)N/N=C/c2cn(-c3ccc(F)cc3)nc2-c2ccc(S(C)(=O)=O)cc2)cc1 | 104% | 102% | 101% | 108% | 89.7% | 95.3% | 101% | 100% | 107% | 
13 | NS(=O)(=O)c1ccc(Nc2nc(N/N=C/c3ccc(C(F)(F)F)cc3)nc(Nc3ccccc3)n2)cc1 | 52.8% | 36.7% | 38% | 14.6% | 57.4% | 38% | 27.6% | -3.55% (active) | 29.3% | 
14 | Cc1ccc(-c2cc(-c3ccc(N(C)C)cc3)n3c(n2)nc2ccccc23)cc1 | 57.1% | 57% | 83.1% | 61.7% | 21.7% | 25.4% | 56.5% | 80.8% | 92.5% | 
15 | COc1cc(O)c2c(c1)/C=C/C[C@H](O)[C@H](O)C(=O)/C=C\C[C@H](C)OC2=O | -1.38% (active) | 40.6% | 51.1% | 23.2% | -15.4% (active) | -61.3% (active) | 58.6% | 24.7% | -5.15% (active) | 
16 | CC1(C)CC[C@]2(C(=O)O)CC[C@]3(C)C(=CCC4[C@@]5(C)C[C@@H](O)[C@@H]6OC(c7ccccc7O)OC[C@@]6(C)C5CC[C@]43C)C2C1 (stereo not given in full) | 58.2% | 87% | 45.6% | 46% | 52% | 53.6% | 27.7% | 22.2% | 29.7% | 
17 | Cn1cc2c(c1)-c1c(sc3nc(-c4ccc(NC(=O)Nc5cc(C(C)(C)C)on5)cc4)cn13)CC2 | 50.7% | 51.8% | 16.7% | 27.5% | 42.8% |  | 64.5% | -3.49% (active) | 45.6% | 
18 | C/C(=C(/C)C1CC1CCN(C(=O)c1ccc([N+](=O)[O-])cc1)S(=O)(=O)c1ccc(C)cc1)C1CCCCC1 (stereo not given) | 87.2% | 90.8% | 109% | 98.6% | -49% (active) | 83.8% | 97.8% | 96.2% | 112% | 
19 | COC[C@]12CC[C@@H](C)[C@H](C)[C@H]1C1=CC[C@@H]3[C@@]4(C)CCCNC(C)(C)[C@@H]4CC[C@@]3(C)[C@]1(C)CC2 | 52.1% |  | 40% | -42.3% (active) | 48.3% | -31.9% (active) | 20.8% | 21.1% | -52.4% (active) | 64.6%
20 | CCC(=O)Nc1ccc(-c2nc(-c3cccc(O)c3)c(-c3ccnc(Br)c3)[nH]2)cc1 | 86% |  | 75% | 20.9% | 57.5% | 57.8% | 83.6% | 46.8% | 80.4% | 73.9%
21 | CN1CCN(Cc2ccc(NC(=O)c3cncc(C#Cc4cnc5ccc(NC6CCOCC6)nn45)c3)cc2C(F)(F)F)CC1 | -52.9% (active) |  | -0.603% (active) | -81.4% (active) | -29.2% (active) | -68.5% (active) | -14.2% (active) | -88.3% (active) | -90.6% (active) | -20% (active)
22 | Cc1cc(O)c(=O)cc2c1C[C@H]1CC(C)(C)/C=C/C[C@]3(C)Oc4cc(=O)c(O)cc(C)c4C[C@H]3C[C@H](O)[C@@]1(C)O2 | -10.9% (active) |  | -12.4% (active) | 0.132% (active) | -16.1% (active) |  | -0.223% (active) | -24.3% (active) |  | 16%
23 | COc1ccc(Cn2cc3c(c2-c2cc(OC)c(OC)c(OC)c2)CCCc2cnoc2-3)cc1N | 47.1% |  | 51.1% | 11.5% | 65.3% | 12.5% | 43% | 38.1% | 12.7% | 46.3%
24 | O=C1/C(=C/c2ccc([N+](=O)[O-])cc2)SC(=Nc2ccccc2)N1Nc1ccccc1 | 60.5% |  | 97.1% | 50.9% | 108% | 58.1% | 71.5% | 66.4% | 92.6% | 60.9%
25 | Cc1cccc(NC(c2cc3cccc4ccc5cccc2c5c43)c2nnnn2C(C)(C)C)c1C (stereo not given) | 82.2% |  | 86.5% | 93.4% | 90.2% | 77.3% | 92.7% | 97.6% | 102% | 86.4%
26 | COc1cc(NC2=C(Cl)C(=O)c3nc(C)ccc3C2=O)cc(OC)c1 | -55.6% (active) |  | 0.846% (active) | 2.02% (active) | -12.2% (active) | -80.6% (active) | 42.4% | -59.5% (active) | -80.5% (active) | 89.8%
27 | CC1COc2c(N3CCN(C)CC3)c(F)cc3c(=O)c(C(=O)N/N=C/c4cc[nH]c4)cn1c23 (stereo not given) | 41.1% |  | 38% | 0.46% (active) | 28% | 13.8% | -5.87% (active) | 1.52% (active) | 54.4% | 65.7%
28 | Oc1ccc(CSc2nnc(-c3ccccc3)n2-c2ccccc2)c2cccnc12 | 18.8% |  | 11.1% | 1.36% (active) | -14.4% (active) | 12.6% | 13% | 18.7% | 61.7% | 18.5%
